High-throughput results: PubChem, National Center for Advancing Translational Sciences (NCATS)
JMJD2A Tudor: blocks the human JMJD2A Tudor domain; O75164; AlphaScreen JMJD2A-Tudor / H3K4me3 peptide binding; Potency, µM (highest dose often 114 µM), without a hit: at the top dose activity change, negative = inhibition, actives largely listed as inhibitors; 4.4% of 390,000 active; AID 504339; note: potency is the fitted concentration of half-maximal effect; % is set by controls: 0 for no effect and ±100 for the full control effect; nearly all actives have a fitted effect of over 50% in size
HP1b binding inh: HP1-beta chromodomain-methylated histone interaction inhibition | P83916 | AlphaScreen HP1-beta / biotin-H3K9me3 peptide binding | Potency, µM (titrated, usually from 114 µM), without a hit: top-dose activity change, negative = inhibition, actives largely listed as inhibitors | 0.56% of 390,000 active | AID 540317; note: potency is the fitted concentration of half-maximal effect; nearly all actives have a fitted effect of over 70% in size
Target sequence (P83916 whole entry, looked up): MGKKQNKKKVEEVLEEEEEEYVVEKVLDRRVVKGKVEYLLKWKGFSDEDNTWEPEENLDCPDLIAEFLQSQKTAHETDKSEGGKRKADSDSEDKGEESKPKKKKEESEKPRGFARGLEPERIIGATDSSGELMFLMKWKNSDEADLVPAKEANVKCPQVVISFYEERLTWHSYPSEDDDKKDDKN
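Compound inhibition of the preformed complex between 50 nM HP1-beta and 50 nM biotinylated H3K9me3 peptide was read by AlphaScreen. Buffer was PBS pH 7.4 with 0.01% Tween-20. Incubations ran 30 min at room temperature, with 10 ug/mL donor/acceptor beads.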
BAZ2B inh: blocks human BAZ2B; 4.4% of 360,000 active; AlphaScreen BAZ2B-H3K14Ac peptide displacement; Potency, µM (titrated, usually from 114 µM), for inactives: at the highest dose activity change, negative = inhibition, hits mostly inhibitors; Q9UIF8; note: potency is the fitted concentration of half-maximal effect; % is set by controls: 0 for no effect and ±100 for the full control effect; nearly all actives have a fitted effect of over 60% in size
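BAZ2B 50 nM plus b-H3(5-23)K14Ac 50 nM, PBS pH 7.4/0.01% Tween-20, 30 min RT; compound added (max 110 uM), 30 min RT; streptavidin donor/Ni-chelate acceptor beads 10 ug/mL final, 20 min dark; AlphaScreen read.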
G9a block: inhibitors of human histone lysine methyltransferase G9a; Q96KQ7; G9a H3K9 monomethylation, AlphaScreen, 2 h; Potency, µM (series often up to 102 µM), inactives show at the top dose activity, negative = inhibition, most hits filed as inhibitors; 8.8% of 350,000 active; AID 504332; note: potency is the fitted concentration of half-maximal effect; % is set by controls: 0 for no effect and ±100 for the full control effect; nearly all actives have a fitted effect of over 75% in size
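Enzyme 20 nM + cpd, 15 min RT; add b-H3K9 pep 500 nM / SAM 20 uM; 2 h RT; anti-H3K9me1 Ab 0.5 ug/mL + SA donor / anti-rabbit acceptor beads 20 ug/mL each, 10 min; AlphaScreen read.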
PLK1 PBD block: inhibitors of human PLK1 polo-box domain binding; Potency, µM, without a hit: max response, negative = inhibition, actives largely listed as inhibitors; AID 720504; P53350; Plk1 PBD binding of FITC phosphopeptide, fluorescence polarization; 2.8% of 360,000 active; note: potency is the fitted concentration of half-maximal effect; series mostly up to about 57 µM; % is set by controls: 0 for no effect and ±100 for the full control effect; nearly all actives have a fitted effect of over 65% in size
PI5P4Ka inh: inhibitors of human PI5P4K alpha. PI5P4Kalpha enzyme, ADP-Glo luminescence, 60 min; stronger effect = lower value. P48426. max response, %. 1.2% of 330,000 active; active = max response of -50% or lower; inconclusive = between -30% and -50%; inactive = -30% or higher; note: value at the top dose of about 77 µM; % is set by controls: 0 for no effect and ±100 for the full control effect
Target sequence (P48426 whole entry, looked up): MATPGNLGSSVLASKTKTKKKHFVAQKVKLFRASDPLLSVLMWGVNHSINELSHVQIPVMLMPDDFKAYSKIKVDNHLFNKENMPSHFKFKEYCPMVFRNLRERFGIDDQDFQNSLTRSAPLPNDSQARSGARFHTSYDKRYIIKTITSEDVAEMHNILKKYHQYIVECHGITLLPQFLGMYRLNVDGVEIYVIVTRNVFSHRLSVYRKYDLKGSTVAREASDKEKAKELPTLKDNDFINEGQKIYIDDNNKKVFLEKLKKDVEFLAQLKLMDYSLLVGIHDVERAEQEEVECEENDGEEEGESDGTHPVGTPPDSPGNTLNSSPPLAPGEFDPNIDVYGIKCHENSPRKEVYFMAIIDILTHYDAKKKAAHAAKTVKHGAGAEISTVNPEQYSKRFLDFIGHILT
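Luminescence from ADP-Glo served as readout of PI5P4Kalpha activity in a qHTS format. Reaction: enzyme, substrate, compound, ATP at 5 microM final, 60 min at RT.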
Active calls of the source: *; ? = inconclusive; . = not tested or not shown; [ ] = another dose, or the depositor's remark. Only some compounds are listed: those with a hit (about 12% of all), similar ones and a draw of the others. Unless noted, calls come from the whole dose curve; as a rule, active = well fitted curve in the direction sought with a large enough effect; inconclusive = small, poorly fitted or top-dose-only effect, or another doubt; inactive = no such curve, though single readings can be large; an effect the other way counts as inactive or inconclusive.

SMILES | JMJD2A Tudor | HP1b binding inh | BAZ2B inh | G9a block | PLK1 PBD block | PI5P4Ka inh
CCCn1c(=O)c2sccc2n2c(CCCC(=O)Nc3ccc(Oc4ccccc4)cc3)nnc12 | 2% | 90% | 13% | 12%[59 µM] | . | .
CC(C)CC(=O)NNC(=S)Nc1ccc(S(N)(=O)=O)cc1 | 2% | -3% | -35% | 5.6µM* | 24µM* | -6
NC(=O)C1CCN(c2nc3ccccc3nc2NS(=O)(=O)c2ccc(Br)cc2)CC1 | -16% | 0% | . | . | -27% | -1
CN(C)CCCN(C(=O)CCOc1ccccc1)c1nc2c(F)cccc2s1 | -32% | 23% | . | 22µM* | ? | 1
Cc1ccc(-n2c(C)cc3c2CC(C)(C)CC3=O)cc1C | 56µM* | -28% | ? | ? | -9% | 1
Cc1cccc(-n2c(SCC(=O)c3ccccc3)nnc2-c2ccc(Br)cc2)c1 | -5% | 34% | 0% | 1%[59 µM] | . | .
COc1ccc(C2C3=C(N=CN(CCN4CCOCC4)C3N)Oc3ccccc32)cc1OC (configuration not stated) | -18% | . | . | . | . | .
Cc1nc2ccccc2c(=O)n1/N=C/c1ccccn1 | -22% | 8% | -7% | 28µM* | 0% | .
Cc1ccsc1CCN1C(=O)N(c2ccccc2)C(=O)C1CC(=O)Nc1ccc(Cl)cc1 (configuration not stated) | -17% | 27% | -13% | -35%[59 µM] | . | .
CC(C)c1nnc(NC(=O)C2CCN(C(=O)Nc3ccc(Cl)cc3)CC2)s1 | -10% | 14% | 7% | 9% | -12% | -6
CCCCNC(=S)Nc1ccccc1Cc1ccccc1 | -25% | 13% | 50µM* | 0% | -17% | -4
O=S1(=O)C2CC3OC2(CC3c2ccc(F)cc2)CN1Cc1ccc(Cl)cc1 (configuration not stated) | 8% | 16% | . | . | . | .
O=C(Cc1c(Cl)cccc1Cl)N1CCN(S(=O)(=O)c2cccs2)CC1 | 6% | 49% | -7% | -11%[12.7 µM] | 9% | 1
O=C(C1CCCCC1)N1CCN(c2ccccc2F)CC1 | -9%[57.1 µM] | 36% | 12% | -5%[12.7 µM] | -20% | -9
CCc1ccc2nc(N(Cc3cccnc3)C(=O)c3cccs3)sc2c1 | -8% | 26% | -5% | 7%[59 µM] | . | .
Cc1ccc(NC(=O)c2csc(-c3ccccc3)c2C)cc1 | -14% | 17% | 0% | 9%[59 µM] | -6% | -1
CC(C)C[C@H](NC(=O)c1nc[nH]c1C(=O)NCC(=O)OCc1ccccc1)C(=O)OCc1ccccc1 | -31% | 31% | 15% | . | -8% | 8
CCN(CC)c1ccc(/C=C/C(=O)c2cccnc2)cc1 | ? | 21% | ? | -13% | -12% | -2
O=C1CC(=O)NC(SCC(=O)Nc2ccccc2[N+](=O)[O-])=N1 | 35µM* | ? | 40µM* | 25µM* | ? | ?
COc1ccc(-c2ccc(C3C4C=CCCC4(C)C(=O)N3Cc3ccccc3)c(F)c2)cc1 (configuration not stated) | -28% | 33% | . | . | . | .
O=C(NCCc1cccc(Cl)c1)c1cccc(-n2cnnn2)c1 | -3% | 20% | -1% | 45µM* | 1% | -1
Cc1ccc(Cn2c(CO)cnc2SCC(=O)NCc2ccccc2Cl)cc1 | -28% | 0%[57 µM] | ? | -29%[59 µM] | . | .
O=C(NC1CC1)c1ccc2sc([C@@H]3O[C@H](CO)[C@H](O)[C@H](O)[C@H]3O)nc2c1 | . | . | . | . | -7% | 0
COc1ccc(-n2c(SCC(=O)Nc3ccc(C(N)=O)cc3)nc3ccccc3c2=O)cc1OC | -21% | -13% | -28% | 50µM* | -7% | 1
O=C(/C=C/c1cccnc1)/C=C/c1cccnc1 | -11% | 1% | -16% | 28µM* | -19% | -4
SMILES | JMJD2A Tudor | HP1b binding inh | BAZ2B inh | G9a block | PLK1 PBD block | PI5P4Ka inh
O=C(Nc1ccc(O)c(C(=O)O)c1)Oc1ccccc1 | -21% | 29% | -1% | 50µM* | -27% | ?
CCCCCS(=O)(=O)c1oc(-c2cccs2)nc1S(=O)(=O)c1ccc(C)cc1 | -15% | 54% | -5% | 3.5µM* | . | .
CC(C)N1CCC1(C)C(=O)Nc1cccc(C#N)c1 (configuration not stated) | . | . | . | . | 6% | 0
COc1cc(C2C3=C(CC(C)(C)CC3=O)Nc3ccccc3N2C(C)=O)cc(OC)c1OC (configuration not stated) | -4% | 14% | 16% | . | 1% | 2
CCOC(=O)c1[nH]c(C)c(C(=O)N2CCN(c3ccc(OC)cc3)CC2)c1C | -33% | 27% | . | ? | -7% | -3
COC(=O)C1(C)NC(=O)c2ccccc2N1 (configuration not stated) | -16% | 60% | -1% | 25%[59 µM] | -7% | -2
O=C1CSC(=S)N1/N=C/c1ccc(C(F)(F)F)cc1 | -31% | 12% | -15% | 79µM* | ? | ?
O=C(C1=C[C@H](c2csc3ccccc23)C[C@H](OCCCCO)O1)N1CCN(Cc2ccccc2)CC1 | ? | 5% | 50µM* | ? | 9% | 0
Nc1cc(N)nc(SCC(=O)NCc2ccc3c(c2)OCO3)n1 | -22% | -1% | . | . | 6µM* | -21
Cc1ccc(OCC(=O)Nc2nnc(S(=O)(=O)N3CCC(C)CC3)s2)cc1 | ? | 14%[57 µM] | ? | 50µM* | -28% | ?
CCCC[C@@H]1CCCO[C@@](C(=O)NCc2ccc(C)o2)(C(F)(F)F)C1 | -1% | 38% | . | . | -6% | -54*
CCCn1c(N)c(N(CCOC)C(=O)c2ccc(N3CCCC3=O)cc2)c(=O)[nH]c1=O | 0% | 38% | 5% | 56µM* | 3% | 6
Cn1nnnc1Sc1ncnc2scc(-c3ccccc3F)c12 | -14% | . | . | . | . | .
COc1ccc(C2=C(Nc3ccc(C)cc3)c3ccccc3C2=O)cc1 | ? | 1% | ? | 10%[59 µM] | -2% | -1
O=S(=O)(c1ccc2c(c1)OCCO2)N1CCN(c2nc(-c3ccccc3)nc3ccccc23)CC1 | -10% | 19% | . | . | . | .
C=CCC1NCCc2c(Br)cccc21 (configuration not stated) | -20% | 31% | -21% | 22µM* | -12% | 4
O=C(COc1ccccc1[N+](=O)[O-])OCC(=O)c1ccc(Br)s1 | -21% | 22% | . | . | -11% | ?
